Our source for the outcome and AC50 values is PubChem BioAssay (EPA / NIEHS).

SMILES strings stand for the structures. Records with an inconclusive call do not appear. Calls of active or inactive are those of the source. The calls were made as follows: active = hit-call score of the fitted dose curve at least 0.9, where 1 is the maximum; inconclusive = response in the unintended direction; inactive = score below 0.9.

As a reminder, the AC50 is the concentration at which the activity in the assay is half-maximal.

The assay is described as follows: Tanguay_ZF_120hpf_SNOU_legacy: (Legacy) Oregon State University Tanguay Lab 120 Hour Post-fertilization zebrafish Assay for Snout Malformation (AID 2283637). The procedure:
Tanguay_ZF_120hpf_legacy is a whole embryo, multiplexed endpoint assay using zebrafish larvae exposed for 120 hours post fertilization on a 96-well plate.Tanguay_ZF_120hpf_SNOU_legacy is one of one assay component(s) measured or calculated from the Tanguay_ZF_120hpf_legacy assay. It is designed to make measurements of zebrafish development as detected with brightfield microscopy of developing zebrafish embryos.Data from the assay component Tanguay_ZF_120hpf_SNOU_legacy was analyzed into 1 assay endpoints. This assay endpoint, Tanguay_ZF_120hpf_SNOU_legacy, was analyzed in the positive analysis fitting direction relative to DMSO as the negative control and baseline of activity. Using a type of morphology reporter, gain-of-signal activity can be used to understand changes in developmentals as they relate to the whole embryo. To generalize the intended target to other relatable targets, this assay endpoint is annotated to the zebrafish development intended target family, where the subfamily is embryonic snout morphogenesis.
Zebrafish husbandry: Tropical 5D wild-type adult zebrafish were housed in at an approximate density of 1000 per 100 gallon tank at the Sinnhuber Aquatic Research Laboratory, Oregon State University, Corvallis, OR. Each tank was kept at standard laboratory conditions of 28C on a 14-h light/10-h dark photoperiod in fish water consisting of reverse osmosis water supplemented with a commercially available salt (Instant Ocean). Spawning funnels were placed into the tanks the night prior, and embryos were collected and staged. To increase bioavailability, the chorion was enzymatically removed using pronase (63.6mg/ml, >/= 3.5U/mg, Sigma-Aldrich: P5147) at 4 hours post fertilization (hpf) using a custom automated dechorionator.Chemical exposures: Six hpf dechorionated embryos were placed 1 embryo per well in a 96-well plate prefilled with 90 ul of EM using automated embryo placement systems (AEPS). Ten microliters of each row of dilution plate 2 was added to 2 exposure plates. The final DMSO concentration used was 0.64% (vol/vol). Thirty-two embryos were also exposed to 5uM trimethyltin chloride (positive control). Plates were sealed to prevent evaporation and foil covered to reduce light exposure and kept in a 28C incubator. Embryos were statically exposed until 120 hpf. At 24 hpf, embryos were assessed for photomotor response using a custom photomotor response analysis tool (PRAT) and for developmental toxicity endpoints (MO24: mortality at 24 hpf, DP: developmental progression, SM: spontaneous movement, and NC: notochord distortion). At 120 hpf, locomotor activity was measured using Viewpoint Zebralab and assessed for 18 endpoints. Zebrafish acquisition and analysis program (ZAAP), a custom program designed to inventory, acquire, and manage zebrafish data, was used to collect developmental endpoints as either present or absent (i.e., binary responses were recorded). If mortality occurred for an embryo (at either 24 or 120 hpf), the non-mortality endpoints were not measured.
For the molecule `ClC1=C(Cl)[C@]2(Cl)[C@H]3[C@H]([C@@H]4C=C[C@H]3C4)[C@@]1(Cl)C2(Cl)Cl`, the result was inactive.
Turning to `CS(=O)(=O)NC(=O)c1cc(Oc2ccc(C(F)(F)F)cc2Cl)ccc1[N+](=O)[O-]`, the outcome was inactive.
Consider `CC(C)(C)OOC(C)(C)CCC(C)(C)OOC(C)(C)C`, for which the molecule was classed as inactive.
Consider `CCC12COCN1COC2`, for which the result was inactive.
Same read-out and setting: to `Nc1cc(Cl)cc(C(=O)O)c1Cl` belongs “inactive”.
Take `O=C(Nc1ccccc1)c1ccccc1I`: the AC50 was 12.1 µM (active).
On the same count and under the same terms, to `CC(C)COC(=O)c1ccccc1C(=O)OCC(C)C` belongs 44.1 µM (active).
On to `OCCOCCO`, for which the call was inactive.
The same measure, in the same setting: under `c1ccc(N=Nc2ccccc2)cc1` stands “inactive”.
Take `CN(C)c1ccc(C(=O)c2ccc(N(C)C)cc2)cc1`: the AC50 is 27.7 µM (active).
On the same count and under the same terms, under `CCNS(=O)(=O)C(F)(F)C(F)(F)C(F)(F)C(F)(F)C(F)(F)C(F)(F)C(F)(F)C(F)(F)F` stands 54.9 µM (active); under `Oc1ccc2ccc3cccc4ccc1c2c34`, 44.2 µM (active).
With `CCOc1cccc(C2(N3CCN(c4ccccc4)CC3)CCC(C)CC2)c1` (stereo not given), the result was inactive.
Still for that read-out and setting: to `CCCSC(=O)N(CCC)CCC` belongs “inactive”; to `N#CC(Br)Br`, “inactive”; to `c1ccc(C2CO2)cc1` (stereo not given), “inactive”.
`ClCCOCCCl`: the outcome was inactive.
On the same count and under the same terms, to `CN(C)c1ccccc1` belongs “inactive”; to `O=C(Oc1ccc(Br)cc1)N1CCN2CCC1CC2`, “inactive”; to `Nc1ccc(N=Nc2ccccc2)cc1`, “inactive”.
For the molecule `CC(C)N(Cc1ccccc1)C(=O)C(C)(C)C`, the molecule was called inactive.
On the same count and under the same terms, under `[O-][Cl+]O` stands “inactive”; under `c1ccc(NNc2ccccc2)cc1`, “inactive”.
Still for that read-out and setting: to `OCCCBr` belongs “inactive”; to `CCCCCCCCOC(=O)c1ccc(C(=O)OCCCCCCCC)c(C(=O)OCCCCCCCC)c1`, “inactive”; to `O=P(OCCCl)(OCCCl)OCCCl`, “inactive”.
For the molecule `Nc1ccc(Oc2ccc(N)cc2)cc1`, the call was inactive.
On the same count and under the same terms, to `Nc1ccc(Cc2ccc(N)cc2)cc1` belongs “inactive”; to `N#CC(Br)(Br)C(N)=O`, “inactive”.
For `CCOC(=O)[C@]1(c2ccccc2)Oc2ccccc2[C@@H]1N`, the call was inactive.
Consider `CC(O)CCO` (stereo not given), for which the outcome was inactive.
For the molecule `C1=Cc2cccc3cccc1c23`, the call was inactive.
Regarding `CC(C)(C)C(O)(CCc1ccc(Cl)cc1)Cn1cncn1` (stereo not given), the molecule was called inactive.
Consider `CCC(C)c1ccc(O)cc1` (stereo not given), for which the call was inactive.
With `[Cl-].[Cl-].[Hg+2]`, the AC50 was 3.82 µM (active).
For the molecule `CCCCCCCCCCCCCN1CC(C)OC(C)C1` (stereo not given), the molecule was classed as inactive.
Consider `COc1cc(C=O)cc2c1[C@H](COC(N)=O)[C@]1(OC(C)=O)ON2C[C@H]2[C@@H]1N2C(C)=O`, for which the AC50 was 21.6 µM (active).
In the case of `CO[C@@H]1[C@H](OC(=O)NC(=O)CCl)CC[C@]2(CO2)[C@H]1[C@@]1(C)O[C@@H]1CC=C(C)C`, the AC50 is 0.239 µM (active).
As to `CCCCCOC(=O)c1ccccc1C(=O)OCCCCC`, the result was inactive.
Same read-out and setting: to `Cc1cc(N=Nc2ccccc2C)ccc1N` belongs “inactive”.
